An excerpt weighted towards active compounds, which were near 2.1% of everything screened.
PAX8 inh HTS – inhibitors of PAX8 transcriptional activity in RMG-I cells | RMG-I TPO-luciferase reporter, SteadyGlo, 24 h | inhibition, % at 12.6 µM | 360,000 tested, 1.2% active;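 active means mean replicate inhibition at least 60% with every replicate also reaching 60%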;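 further: luciferase light reporting Pax8 driven TPO promoter activity; plate controls were median of neutral control wells for no effect and mitoxantrone controls for full effect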
KKLEB tox – counter-screen for CF NF-kB inhibitors: cytotoxicity | KKLEB CF airway cells viability, ATPlite luminescence, overnight; hits give low values; cells stimulated with P. aeruginosa culture filtrate | activity change (cytotoxicity), % at 5 µM | 360,000 tested, 0.36% active;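 active means corrected activity change at or below -50% at 5 µM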
CF NFkB inh – blocks PAF-induced NF-kB reporter in cystic fibrosis cells; 360,000 tested, 0.86% active; inhibition, % at 5 µM; AID 588850; KKLEB NF-kB-GFP reporter, GFP fluorescence overnight;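 active means at least 50% inhibition at 5 µM, scaled per plate between neutral and stimulator controls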;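 further: PAF is a Pseudomonas aeruginosa culture filtrate used as stimulus; plate controls were PAF-stimulated DMSO wells for no effect and unstimulated DMSO wells for full effect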
EWS-Fli inh – inhibitors of EWS/Fli oncoprotein transcriptional activity | A673 NR0B1-luciferase reporter, viability-normalised | inhibition, % at 12.6 µM | 350,000 tested, 0.67% active;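 active means mean inhibition of at least 50% after viability correction, with every replicate also passing that limit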;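 further: firefly luciferase signal divided by Alamar Blue viability fluorescence both relative to DMSO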
HIF-2a block – blocks HIF-2a reporter activity; 786-0 RCC cells HIF-2a reporter, luciferase luminescence, overnight; inhibition, % at 18.8 µM; 360,000 tested, 0.72% active;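 active means inhibition of the luminescence signal of 40% or more relative to plate controls, in a single-dose primary screen at 18.75 µM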
* marks the source's active call; other numbers are inactive results; ? = inconclusive; . = not tested or not shown.

SMILES | PAX8 inh HTS | KKLEB tox | CF NFkB inh | EWS-Fli inh | HIF-2a block
CC(C)C#Cc1ccc([C@@H]2[C@H](CO)N3CCCCN(S(=O)(=O)Cc4ccccc4)C[C@@H]23)cc1 | 1 | . | . | 15 | .
Cc1c(C)c2ccc(OCC(=O)Nc3ccccn3)c(C)c2oc1=O | -15 | -90* | 1 | . | 78*
O=C(N/N=C/c1coc2ccc(Cl)cc2c1=O)c1ccncc1 | . | 12 | 45 | 4 | 22
CC(=O)[C@H]1CC[C@H]2[C@@H]3C[C@H](C)C4=CC(=O)CC[C@]4(C)[C@H]3[C@@H](O)C[C@]12C | -2 | 20 | 57* | 9 | 17
CC(Oc1ccc(Cl)cc1Cl)C(=O)NCCCCc1ccccc1 (stereo not given) | -13 | 7 | -18 | . | 18
C[C@@H]1CN([C@@H](C)CO)C(=O)Cc2cc(NC(=O)C3CCCCC3)ccc2O[C@H]1CN(C)S(C)(=O)=O | -5 | . | . | -6 | .
CC(SCc1ccccc1)C(=O)Nc1ccccc1-c1ccccc1 (stereo not given) | 9 | 6 | -2 | 75* | 14
COc1ccc(C(=O)C(CN2CCCC2)c2ccccc2)cc1 (stereo not given) | . | -58* | 54* | . | -5
COc1ccc(S(=O)(=O)Nc2cc3c(cc2C(C)=O)OCO3)cc1 | 14 | -5 | 16 | 55* | 19
COC(=O)[C@]12CCCCC=C1N(Cc1ccccc1)C(=O)[C@H](CC(=O)N1CCN(C(=O)c3ccco3)CC1)C2 | 81* | . | . | 0 | 16
Cn1c(N)c(C(=O)CSc2nc3ccccc3c(=O)n2Cc2ccccc2)c(=O)n(C)c1=O | -39 | -72* | 88* | -16 | 4
C[C@@H]1CCCCO[C@H](CN(C)C(=O)Nc2ccc(C(F)(F)F)cc2)[C@H](C)CN([C@H](C)CO)C(=O)c2cc(NS(=O)(=O)c3ccc(Cl)cc3)ccc2O1 | -13 | . | . | 10 | .
Clc1ccc(-c2csc3ncnc(NCCN4CCOCC4)c23)cc1 | 2 | -13 | 44 | . | 22
C[C@@H]1CN([C@H](C)CO)S(=O)(=O)c2ccc(-c3cccc(C(=O)N(C)C)c3)cc2O[C@H]1CN(C)C | -6 | . | . | 1 | .
Cc1cc(C)c2c(NC(=O)CCl)nn(C)c2n1 | 26 | -17 | 17 | 0 | 10
COCc1cn(CC[C@@H]2CC[C@@H](NC(=O)c3ccccc3)[C@@H](CO)O2)nn1 | -17 | . | . | 5 | .
Cc1ccc(NC(=O)c2csc(-c3ccccc3)c2C)cc1 | 14 | -54* | 7 | . | 18
CC(C)C#Cc1cnc2c(c1)C(=O)N([C@@H](C)CO)C[C@H](C)[C@H](CN(C)Cc1cccc(F)c1)O2 | -11 | . | . | 13 | .
C[C@H](CO)N1C[C@H](C)[C@@H](CN(C)C(=O)Cc2ccncc2)Oc2cc(C3=CCCCC3)ccc2S1(=O)=O | 26 | . | . | 12 | .
C[n+]1ccc(/C=N/Nc2nc(Cl)c(C#N)c(Cl)c2Cl)cc1 | 63* | 2 | 3 | -17 | 12
O=C(N/N=C/c1sc(N2CCOCC2)nc1-c1ccccc1)c1ccc(O)cc1 | -11 | 4 | -14 | 10 | -16
COc1cccc(C(=O)N2C[C@H]3[C@@H](c4ccccc42)[C@@H](CO)N3C(=O)c2cccc(F)c2)c1 | 6 | . | . | -1 | .
O=C(NCC1CCCO1)C(=Cc1cccc([N+](=O)[O-])c1)C(=O)NCC1CCCO1 (stereo not given) | 98* | 5 | 27 | 0 | 39
CCOC(=O)c1cccc(NC(=O)/C=C/c2cccc([N+](=O)[O-])c2)c1 | . | -8 | -7 | . | -59
O=C(/C=C/c1ccco1)NC(=S)Nc1nc(-c2ccc3ccccc3c2)cs1 | 12 | -64* | 47 | ? | -71
Cc1sc2ncnc(N3CCC(C(=O)N(C)CC(=O)Nc4ccc(Cl)c(C(F)(F)F)c4)CC3)c2c1C | 78* | -26 | 49 | 28 | 9
C=C(CC)C(=O)c1ccc(OCC(=O)O)c(Cl)c1Cl | 81* | 0 | -36 | 10 | -17
COc1ccc(NC(=O)Nc2ccc3c(c2)CC(=O)N([C@@H](C)CO)C[C@@H](C)[C@H](CN(C)Cc2ccc(Cl)c(Cl)c2)O3)cc1 | 72* | . | . | 11 | .
COc1ccc2c3c(n(C)c2c1)[C@H](CO)N(C(=O)c1ccncc1)CC31CCN(S(C)(=O)=O)CC1 | -3 | . | . | -7 | .
C[C@H](CO)N1C[C@H](C)[C@@H](CN(C)Cc2ccc(C(F)(F)F)cc2)OCCCC[C@H](C)Oc2ccc(NC(=O)Nc3ccccc3)cc2C1=O | 52 | . | . | 11 | .

Bioassay records deposited in PubChem BioAssay by several laboratories.
